Assay results from PMC4336329 (PLoS ONE, 2015).
The campaign covered roughly 310,000 compounds. About 14,000 (4.5%) showed an effect of 50% or more. The effect is printed as a negative number. What follows is part of a selection rich in strong results, with near analogues and random picks from the rest.

biological target: human ether-à-go-go-related gene (hERG) potassium channel (human, UniProt Q12809); assay: primary screen, population patch clamp on CHO cells stably expressing hERG; higher = less effect of the substance
Sequence (Q12809 whole entry, looked up): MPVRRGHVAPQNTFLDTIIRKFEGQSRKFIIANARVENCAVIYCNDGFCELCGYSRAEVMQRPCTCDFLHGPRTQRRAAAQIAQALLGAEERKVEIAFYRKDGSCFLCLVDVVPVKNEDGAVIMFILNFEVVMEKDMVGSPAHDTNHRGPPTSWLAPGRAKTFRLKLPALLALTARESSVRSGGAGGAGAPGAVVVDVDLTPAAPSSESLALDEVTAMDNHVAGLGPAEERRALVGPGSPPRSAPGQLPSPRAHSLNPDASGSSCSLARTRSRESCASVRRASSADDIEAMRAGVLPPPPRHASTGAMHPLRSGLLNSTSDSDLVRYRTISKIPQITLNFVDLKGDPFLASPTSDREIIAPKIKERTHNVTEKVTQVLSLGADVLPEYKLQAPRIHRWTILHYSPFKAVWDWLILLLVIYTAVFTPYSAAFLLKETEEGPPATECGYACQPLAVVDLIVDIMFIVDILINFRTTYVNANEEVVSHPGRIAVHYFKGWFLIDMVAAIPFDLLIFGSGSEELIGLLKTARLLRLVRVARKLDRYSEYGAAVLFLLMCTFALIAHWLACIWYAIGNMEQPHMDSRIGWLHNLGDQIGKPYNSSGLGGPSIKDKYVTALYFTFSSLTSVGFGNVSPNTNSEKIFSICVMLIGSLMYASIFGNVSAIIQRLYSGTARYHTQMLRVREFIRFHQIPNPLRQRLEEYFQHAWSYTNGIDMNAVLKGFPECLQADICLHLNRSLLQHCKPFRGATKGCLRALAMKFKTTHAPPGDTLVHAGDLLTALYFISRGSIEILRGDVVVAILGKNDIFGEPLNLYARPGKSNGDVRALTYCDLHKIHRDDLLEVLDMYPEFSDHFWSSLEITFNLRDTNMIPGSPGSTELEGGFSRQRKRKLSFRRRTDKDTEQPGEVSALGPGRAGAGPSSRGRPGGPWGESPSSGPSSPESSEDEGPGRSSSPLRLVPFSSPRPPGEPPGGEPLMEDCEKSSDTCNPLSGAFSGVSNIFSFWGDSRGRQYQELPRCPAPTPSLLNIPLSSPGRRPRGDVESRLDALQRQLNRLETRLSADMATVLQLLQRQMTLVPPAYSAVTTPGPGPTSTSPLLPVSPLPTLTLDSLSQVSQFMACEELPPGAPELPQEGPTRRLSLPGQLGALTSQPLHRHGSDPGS
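Note: peak tail current of the secondary pulse compared with the same well before compound.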

SMILES	hERG current change (%, negative = inhibition) at 10uM [%]
O=C(O)c1cccc2c1C(=O)c1cc(Br)ccc1S2(=O)=O	20.2
Cc1ccc(-n2nc3c(=O)n(C(C)C(=O)NCc4ccc5c(c4)OCO5)nc(C)c3c2C)cc1 (stereo not drawn)	1.78
O=C1NC(=S)N/C1=C/c1cc([N+](=O)[O-])ccc1N1CCOCC1	-62.9
COC(=O)c1cc(C(=O)OC)n(Cc2ccc(F)cc2)n1	-12.9
Cc1ccc(C(=O)N/C(=C/c2ccc(-c3cccc([N+](=O)[O-])c3)o2)C(=O)NC(C)C)cc1	-30.8
Cc1cc(OCc2cc(C(=O)NCCN3CCCCC3CO)no2)cc(C)c1Cl (stereo not drawn)	-65.8
Cc1ccc(Nc2ncccc2C(N)=O)cc1	19.5
CC(NC(=O)c1cnc2n(c1=O)CCS2)c1ccccc1 (stereo not drawn)	3.42
COc1ccc(C(C)(C)C)cc1NC(=O)c1cccc(S(=O)(=O)N2CCN(C(C)=O)CC2)c1	11.5
CCN1C(=O)CC(C(=O)Nc2ccc(F)cc2)SC1=Nc1ccc2c(c1)OCO2 (stereo not drawn)	-13.5
CN(C)S(=O)(=O)N1CCN(C(=O)c2ccccc2)CC1	8.25
COCCn1c(CN2CCN(c3ccc(OC)cc3)CC2)nc2c1c(=O)n(C)c(=O)n2C	-9.23
C=C(C)Cn1c(C2CC(=O)N(c3ccccc3F)C2)nc2ccccc21 (stereo not drawn)	-27
CCCc1ccc(C(C)NC(=S)NCc2ccc(F)cc2)cc1 (stereo not drawn)	18.6
CCCCOc1ccc(C(=O)NCC(=O)N2CC=C(c3ccccc3)CC2)cc1	16.8
Cc1c(Nc2nc3ccccc3nc2NS(=O)(=O)c2cccc(Cl)c2)c(=O)n(-c2ccccc2)n1C	-2.18
COc1cc(C(=O)O)cc(NC(=O)c2cccs2)c1OC	13
COc1ccc(C2=NN(CN3C(=O)C(=O)c4ccccc43)C(c3ccc(OC)cc3)C2)cc1 (stereo not drawn)	9.84
O=C(c1ccco1)c1coc2c1cc(O)c1ccccc12	13.4
CCc1ccc2[nH]c(C(=O)Nc3ccc4c(c3)OCO4)cc2c1	18.8
CCN(CC)S(=O)(=O)c1ccc2nc(CCl)[nH]c2c1	-16.7
CCOC(=O)c1cnc2c(C)c(Cl)ccc2c1N1CCN(CC)CC1.Cl	-29.5

SMILES	hERG current change (%, negative = inhibition) at 10uM [%]
O=C1NC(=O)/C(=C\c2ccc(OCc3cnc(Cl)s3)cc2)S1	19.9
Cc1ccc(C)c2[nH]c(=O)c(CN(Cc3cccnc3)C(=S)NCc3ccco3)cc12	-61.1
COc1ccc(N2CCN(C(=O)CCS(=O)(=O)c3ccc(OC)cc3)CC2)cc1	-19.3
COc1cc2nc(SCC(=O)NCc3ccco3)n(Cc3ccc(Cl)cc3)c(=O)c2cc1OC	-3.17
CCN(CC)C(=O)CSc1nnnn1-c1ccc(F)c(Cl)c1	-3.28
COc1ccccc1N1CCN(CC(=O)NCc2ccc(Cl)cc2)CC1	-0.607
CC(C)c1ccc2oc(=O)cc(CN3CCCCC3)c2c1	-12.8
CCC(CC)C(=O)Nc1nnc(S(=O)(=O)N2CCCCCC2)s1	1.54
COc1ccccc1C(=O)N/C(N)=N/c1nc2ccccc2o1	1.36
O=[N+]([O-])c1cccc(-c2ccc(SCc3ccccn3)nn2)c1	-6.25
CN1CCN(c2nc3c(c(=O)[nH]c(=O)n3C)n2CCSc2nnnn2-c2ccccc2)CC1	-17
COc1ccc(N2CCN(C3CC(=O)N(c4ccc5c(c4)OCCO5)C3=O)CC2)cc1 (stereo not drawn)	-2.06
COc1ccc(CN2C3CCCC2CC(NC(=O)/C=C/c2ccccc2)C3)cc1 (stereo not drawn)	-88
O=C(CSc1ccc2nnc(-c3ccc(F)cc3)n2n1)NCc1ccco1	-21.7
COC(=O)c1ccc(N2CCN(S(=O)(=O)c3ccc(C)cc3)CC2)c([N+](=O)[O-])c1	4.78
Cc1cc(C)cc(N=c2c([N+](=O)[O-])nn(-c3cccc(Cl)c3)n2O)c1	-6.03
COc1cc(N2Cc3ccccc3C2)ccc1C=O	-3.61
COCCn1c(SCC(=O)N2CCCCC2)nc2cccnc21	-1.5
CCN(CC)C(=O)C1CCCN(Cc2ccccc2)C1 (stereo not drawn)	9.57
CCOC(=O)N1CCN(CCC(=O)Nc2ccc(OC)cc2)CC1	-1.76
COc1ccc(CCn2c(=N)c(C(=O)NCc3ccco3)cc3c(=O)n4cccc(C)c4nc32)cc1	-75.6
CCC(C)N=CC1=C(O)CC(c2ccccc2)CC1=O (stereo not drawn)	-4.11

SMILES	hERG current change (%, negative = inhibition) at 10uM [%]
COc1cc(OC)c(CN2CCN(c3ccc(F)cc3)CC2)cc1Br	-70.3
COc1ccc(/C=N/NC(=O)CN2CCN(Cc3ccccc3)CC2)cc1Br	-68
Cc1nn(C(C)C)c(C)c1CN1CCC(C(=O)Nc2cccc(-c3cccc(F)c3)c2)CC1	-67.8
CCc1ccc(NC(=O)CSc2nc(=O)n(CCCN(C)C)c3c2CCC3)cc1	-42.3
N#Cc1cc2c(nc1SCc1cccc(Cl)c1)CCCCC2	8.72
CCN(CC)S(=O)(=O)c1ccc(/C=C/C(=O)Nc2c(C)n(C)n(-c3ccccc3)c2=O)cc1	19.4
Cc1cc(C)n2c(-c3ccccc3Cl)nnc2n1	-14.8
Cc1ccc(C(=O)COC(=O)c2ccccc2N2C(=O)C3C4CCC(C4)C3C2=O)cc1C (stereo not drawn)	-19.2
O=C(CCC1CCCCC1)NCCN1C2=NC[C@@H](Cc3ccccc3)N2C[C@H]1Cc1ccc(O)cc1	-69.3
COc1ccc(N2Cc3ccccc3C2)cc1Cl	-59.9
CC1=C(C(=O)OCc2ccccc2)C(c2ccc(C)o2)C2=C(CCCC2=O)N1 (stereo not drawn)	-23.7
CCC1CCCCN1CCCNC(=O)c1ccc(CS(=O)(=O)c2ccc(Br)cc2)o1 (stereo not drawn)	-56.7
COc1ccc(C(=O)N2CCN(c3ccc(N4CCOCC4)nn3)CC2)cc1OC	8.55
Cc1ccc(CCCNC(=O)C2CCC(=O)N(Cc3cccc(F)c3)C2)cc1 (stereo not drawn)	-53.4
COc1ccc(N(CC(=O)Nc2ccc(C(N)=O)cc2)S(=O)(=O)c2ccc(C)c([N+](=O)[O-])c2)cc1	24
CSc1cccc(NC(=O)C2CCCN(S(=O)(=O)c3cccs3)C2)c1 (stereo not drawn)	3.76
Cc1cc(=O)n(C)c(=O)n1CCCCCCOc1ccc([N+](=O)[O-])cc1	-63.9
Cl.OC(COCCOc1ccc(Br)cc1)CN1CCCCC1 (stereo not drawn)	-37.1
CC(=O)N1N=C(c2cccc([N+](=O)[O-])c2)OC1c1ccccc1Cl (stereo not drawn)	-25.8
O=C(O)CCN1CCc2ccccc21	9.02
CC(C)(C)c1ccc(OCCCNC2CCCC2)cc1.O=C(O)C(=O)O	-54.5
CN(C)CCCN(C(=O)c1ccc(S(=O)(=O)N2CCCC2)cc1)c1nc2ccc(Br)cc2s1.Cl	-47.9

SMILES	hERG current change (%, negative = inhibition) at 10uM [%]
NC(N)=NC(=O)c1nc(Cl)c(N)nc1N	-3.88
O=C(Nc1ccc(Br)cc1Br)c1cccc2c1C(=O)N(C1CCCCC1)C2	12.8
Cl.OCCNCCNCc1ccccc1OCc1ccccc1	8.83
O=C(NC1CCCC1)c1ccc(CSc2nc3ccncc3n2Cc2ccc(F)cc2)cc1	-40.7
CCN(CC)S(=O)(=O)c1ccc(-c2nnc(SCC(N)=O)n2CC)cc1	35.8
Cc1ccc(C)c(OCCC(=O)OCC(=O)NC(=O)NCc2ccccc2)c1	4.16
C=CCNc1c2c(nc3ncnn13)CC(C)CC2 (stereo not drawn)	-14.8
CC1(C)CC2CC(C)(CN2C(=O)c2cc(-c3ccccc3O)on2)C1 (stereo not drawn)	12.7
COc1cc(C(=O)NCCc2cn3ccc(C)cc3n2)cc(OC)c1OC	-27
CC1CCN(C(=O)C2CCN(CC(C)c3ccccc3)CC2)CC1.O=C(O)C(=O)O (stereo not drawn)	-13.5
CC(C)(C)C(=O)N1CCN(c2ccc([N+](=O)[O-])cc2Cl)CC1	-33.2
O=C(O)C(=O)O.OCC1CCCCN1CC(O)COC(c1ccc(F)cc1)c1ccc(F)cc1 (stereo not drawn)	-71
O=C(OCC(=O)N1CCN(C(=O)c2ccco2)CC1)c1ccc(Cl)cc1	-38.7
COc1ccc(C/C(N)=N/OC(=O)Cc2ccccc2)cc1	-7.03
Cc1ccc(Cl)cc1NC(=S)N(CCCN1CCN(C)CC1)Cc1ccco1	-52.3
COc1ccc2[nH]c3c(c2c1)CCN1C(=O)N([C@@H](C)C(=O)NCc2ccccc2OC)C(=O)[C@]31C	-17.2
CCC(C)NC(=O)c1ccccc1NC(=O)Nc1ccccc1 (stereo not drawn)	3.24
COc1ccc(NC(=S)N(Cc2ccc(C)cc2)Cc2ccccn2)cc1	-50.5
O=C(COC(=O)CCc1nc2ccccc2s1)NC(=O)NCc1ccco1	-11.4
CN(Cc1ccc(F)cc1)C(=O)c1ccc(NS(=O)(=O)c2ccc3[nH]c(=O)[nH]c3c2)cc1	12.1
CCOc1ccc(OCCNC(=O)c2oc3ccccc3c2COC)cc1	-32.5
